Assay results: PubChem BioAssay
Active and inactive are the calls of the source. Cut-off read from the data, not from the text of the source, unless noted: active = inhibition above about 80%; inactive = the rest. Non-standard residues stand in square brackets, D forms with d. Residues, ends and D or L forms follow the SMILES beside them. Dolaproine = CO[C@@H]([C@@H]1CCCN1)[C@@H](C)C(=O)O; Dil = CC[C@H](C)[C@H](NC)[C@@H](CC(=O)O)OC; NMeV = CN[C@H](C(=O)O)C(C)C

Columns and labels:
[1] = LFS_MB_P medulloblastoma growth inhibition, cell-based, chromothripsis tumors, cisplatin or BGB combos (AID 1671449); details: LFS_MB_P medulloblastoma cells;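 note: cells exposed for 96 hours; 0% = vehicle DMSO and 100% = killing by high DMSO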
[2] = HDN33 neuroblastoma growth inhibition, cell-based, chromothripsis tumors, cisplatin or BGB combos (AID 1671450); details: HDN33 neuroblastoma cells, stronger effect = higher value;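 note: cells exposed to compound for four days; 0% = vehicle DMSO and 100% = cell killing by high DMSO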
[3] = ICB984 medulloblastoma cell growth inhibition, synergistic combos for chromothripsis tumors, cisplatin or BGB combos (AID 1671451; call rule not given here;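 note: cells exposed for 96 hours before readout; 0% = vehicle DMSO and 100% = killing by high DMSO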); details: ICB984 medulloblastoma cells, drug combinations, stronger effect = higher value
[4] = LFS_MB_1R medulloblastoma cell growth inhibition, synergistic combos for chromothripsis tumors, cisplatin or BGB combos (AID 1671452); details: LFS_MB_1R medulloblastoma cells, stronger effect = higher value;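 note: cells exposed for 96 hours before readout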
[5] = HTB85 osteosarcoma cell growth inhibition, synergistic combos for chromothripsis tumors, BGB or cisplatin IC20 combos (AID 1671453); details: HTB85 osteosarcoma cells, drug combinations, stronger effect = higher value;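 note: cells exposed for 96 hours before readout; 0% = vehicle DMSO and 100% = high DMSO killing control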
[6] = CRL2098 osteosarcoma cell growth inhibition, synergistic combos for chromothripsis tumors, BGB or cisplatin IC20 combos (AID 1671454); details: CRL2098 osteosarcoma cells, drug combinations, stronger effect = higher value;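 note: cells exposed for 96 h before readout; 0% = vehicle DMSO and 100% = killing by high DMSO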
[7] = HD-MB03 medulloblastoma cell growth inhibition, synergistic combos for chromothripsis tumors, BGB or cisplatin IC20 combos (AID 1671455; in the data active = inhibition above about 83%;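 note: 0% = vehicle DMSO and 100% = high DMSO as cytotoxic control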); details: HD-MB03 medulloblastoma cells, stronger effect = higher value
[8] = UWB1.289 ovarian carcinoma cell growth inhibition, synergistic combos for chromothripsis tumors, BGB or cisplatin combos (AID 1671456); details: UWB1.289 ovarian carcinoma cells, stronger effect = higher value;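 note: cells exposed to compound for four days; 0% = vehicle DMSO and 100% = killing by high DMSO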
[9] = LFS_MB_2R medulloblastoma cell growth inhibition, synergistic combos for chromothripsis tumors, cisplatin combos (AID 1671457); details: LFS_MB_2R medulloblastoma cells, stronger effect = higher value;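 note: cells exposed to compound for four days before readout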
[10] = MDA-MB-436 breast carcinoma cell growth inhibition, synergistic combos for chromothripsis tumors, BGB or cisplatin combos (AID 1671458; call rule not given here;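 note: cells exposed for 96 hours; 0% = vehicle DMSO and 100% = killing by high DMSO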); details: MDA-MB-436 breast carcinoma growth inhibition, drug combinations, stronger effect = higher value
[11] = UWB1.289_BRCA1 ovarian cancer growth, cell-based, BGB or cisplatin combinations (AID 1671459); details: UWB1.289 BRCA1 ovarian carcinoma, drug combinations, stronger effect = higher value
[12] = human astrocyte viability loss, single and combined drugs, cytotoxicity control for chromothriptic childhood tumor combination screen, cell-based, BGB or cisplatin IC20 combos (AID 1671460); details: Human astrocytes, drug combinations, stronger effect = higher value;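 note: cells exposed to compounds for 96 hours before viability readout; 0% = vehicle and 100% = killing control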
[13] = growth inhibition of BT084 medulloblastoma cells, cell-based, ICGC_MB145, cisplatin and BGB IC40 combos (AID 1671461); details: drug combinations, stronger effect = higher value;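 note: cells exposed to drugs for 96 hours; 0% = vehicle DMSO and 100% = high DMSO full killing control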
[14] = growth inhibition of RCMB18 medulloblastoma cells, cell-based, cisplatin and BGB IC40 combos (AID 1671462); details: stronger effect = higher value;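 note: cells exposed to compound for four days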
[15] = growth inhibition of CRL1545 osteosarcoma cells, cell-based, cisplatin and BGB IC20 combos (AID 1671464); details: stronger effect = higher value;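 note: cells exposed to compound for 96 hours before readout; 0% = vehicle DMSO and 100% = high DMSO killing control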
[16] = at 0.5 µM, stronger effect = higher value
[17] = measured here: combination with BGB IC20, at 0.005 µM
[18] = measured here: combination with BGB IC40, at 0.005 µM
[19] = measured here: combination with BGB IC40, at 0.05 µM
[20] = measured here: combination with cisplatin, at 0.5 µM, stronger effect = higher value
[21] = measured here: combination with cisplatin, at 5 µM, stronger effect = higher value
[22] = measured here: with BGB IC20 combination, at 0.5 µM
[23] = measured here: with cisplatin IC20 combination, at 0.5 µM
[24] = measured here: 5 uM single agent, at 5 µM
[25] = measured here: combination with cisplatin, at 0.5 µM
[26] = measured here: combination with cisplatin, at 5 µM
[27] = measured here: with BGB IC20, at 0.5 µM
[28] = measured here: with BGB IC20, at 5 µM
[29] = measured here: with cisplatin IC20, at 0.5 µM
[30] = measured here: with cisplatin IC20, at 5 µM
[31] = measured here: combination with BGB at IC20, at 0.5 µM
[32] = measured here: combination with cisplatin at IC20, at 0.5 µM
[33] = measured here: combo with BGB at IC20, at 0.5 µM
[34] = measured here: combo with cisplatin at IC20, at 0.5 µM
[35] = measured here: inhibition with BGB combination, at 0.05 µM
[36] = measured here: inhibition with cisplatin combination, at 0.05 µM
[37] = measured here: BGB combination, at 0.5 µM
[38] = measured here: BGB combination, at 5 µM
[39] = measured here: cisplatin combination, at 0.5 µM
[40] = measured here: cisplatin combination, at 5 µM
[41] = BGB combination, concentration series, at 5 µM
[42] = cisplatin combination, concentration series, at 5 µM
[43] = measured here: combo with BGB IC20, at 0.5 µM
[44] = measured here: combo with cisplatin IC20, at 0.5 µM
[45] = cisplatin combination, at 0.5 µM
[46] = measured here: BGB IC40 combination 0.05 uM, at 0.05 µM
[47] = measured here: BGB IC40 combination, at 0.05 µM

CC[C@H](C)[C@@H]([C@@H](CC(=O)N1CCC[C@H]1[C@H](OC)[C@@H](C)C(=O)N[C@@H](Cc1ccccc1)C(=O)O)OC)N(C)C(=O)[C@@H](NC(=O)[C@@H](NC)C(C)C)C(C)C (H-[NMeV]V[Dil][Dolaproine]F-OH)
inhibition [1, 16]: -34.4% (inactive)
inhibition [1, 17]: -15%
inhibition [1, 18]: -52.5%
inhibition [1, 19]: -31.6%
inhibition [1, 20]: -31.7%
inhibition [1, 21]: 13.5%
inhibition ([2]; BGB combo, at 5 µM): 68.3%
inhibition ([2]; at 0.5 µM): 71.4% (inactive)
inhibition ([2]; cisplatin combo, at 5 µM): 69.6%
inhibition [2, 22]: 62.6%
inhibition [2, 23]: 60.4%
inhibition ([2]; single agent, at 5 µM): 96.5%
inhibition ([3]; BGB IC20 combo, at 0.005 µM): -18.1%
inhibition ([3]; BGB IC40 combo, at 0.005 µM): -4.8%
inhibition ([3]; BGB IC40 combo, at 0.05 µM): 21.2%
inhibition ([3]; at 0.5 µM): -6.87% (inactive)
inhibition ([3]; cisplatin combo, at 0.05 µM): 17.4%
inhibition ([3]; cisplatin combo, at 0.5 µM): -3.43%
inhibition ([3]; cisplatin combo, at 5 µM): -11.7%
inhibition [3, 24]: -7.94%
inhibition ([4]; at 0.5 µM): -16.4% (inactive)
inhibition [4, 19]: -34.7%
inhibition [4, 25]: -7.82%
inhibition [4, 26]: 15.8%
inhibition ([5]; at 0.5 µM): 55.8% (inactive)
inhibition [5, 27]: 69.6%
inhibition [5, 28]: 59.7%
inhibition [5, 29]: 20.4%
inhibition [5, 30]: 67.1%
inhibition ([5]; single agent, at 5 µM): 86.4%
inhibition ([6]; at 0.5 µM): 35% (inactive)
inhibition [6, 31]: 36.6%
inhibition [6, 32]: 9.03%
inhibition ([7]; at 0.5 µM): 43.8% (inactive)
inhibition [7, 33]: 44.1%
inhibition [7, 34]: 39.9%
inhibition ([8]; at 0.5 µM): 20.2% (inactive)
inhibition [8, 35]: -13%
inhibition [8, 36]: -3.2%
inhibition ([9]; at 0.5 µM): -9.71% (inactive)
inhibition [9, 25]: -31.2%
inhibition [9, 26]: -10.7%
inhibition ([10]; at 0.5 µM): 50.1% (inactive)
inhibition [10, 37]: 39.8%
inhibition [10, 38]: 58%
inhibition [10, 39]: 45.4%
inhibition [10, 40]: 73.6%
inhibition [11, 41]: 49.3%
inhibition ([11]; at 0.5 µM): 26.4% (inactive)
inhibition [11, 42]: 53.2%
inhibition ([12]; at 0.5 µM): 31.9% (inactive)
inhibition [12, 43]: 39.5%
inhibition [12, 44]: 19.9%
inhibition ([13]; at 0.5 µM): 7.92% (inactive)
inhibition [13, 45]: -4.86%
inhibition ([13]; cisplatin combination, at 5 µM): -10.9%
inhibition [13, 46]: -19.9%
inhibition ([13]; single agent, at 5 µM): 67.2%
inhibition ([14]; at 0.5 µM): -11.8% (inactive)
inhibition ([14]; cisplatin combo, at 5 µM): 17%
inhibition [14, 47]: -3.82%
inhibition [14, 25]: -17.8%
inhibition ([14]; single agent, at 5 µM): 17.3%
inhibition ([15]; at 0.5 µM): 42.9% (inactive)
inhibition [15, 22]: 47.9%
inhibition [15, 23]: 39.4%
inhibition ([15]; single agent, at 0.05 µM): -9.33%
inhibition ([15]; single agent, at 5 µM): 84.4%

O=c1ccn(C2CC(O)C(CO)O2)c(=O)[nH]1 (stereo unspecified)
inhibition [1, 16]: -18.8% (inactive)
inhibition [1, 17]: -7.41%
inhibition [1, 18]: -27.4%
inhibition [1, 19]: -29.5%
inhibition [1, 20]: -37.9%
inhibition [1, 21]: -35.5%
inhibition ([2]; BGB combo, at 5 µM): -20.7%
inhibition ([2]; at 0.5 µM): -36.9% (inactive)
inhibition ([2]; cisplatin combo, at 5 µM): -20.7%
inhibition [2, 22]: -38.7%
inhibition [2, 23]: -41.3%
inhibition ([2]; single agent, at 5 µM): -10.1%
inhibition ([3]; BGB IC20 combo, at 0.005 µM): 4%
inhibition ([3]; BGB IC40 combo, at 0.005 µM): -31.4%
inhibition ([3]; BGB IC40 combo, at 0.05 µM): -22%
inhibition ([3]; at 0.5 µM): -20.1% (inactive)
inhibition ([3]; cisplatin combo, at 0.05 µM): -25.4%
inhibition ([3]; cisplatin combo, at 0.5 µM): -21.2%
inhibition ([3]; cisplatin combo, at 5 µM): -29.4%
inhibition [3, 24]: -22%
inhibition ([4]; at 0.5 µM): -29.6% (inactive)
inhibition [4, 19]: -35%
inhibition [4, 25]: -32.9%
inhibition [4, 26]: -47.4%
inhibition ([5]; at 0.5 µM): -20.1% (inactive)
inhibition [5, 27]: -39.5%
inhibition [5, 28]: -39.3%
inhibition [5, 29]: -5.42%
inhibition [5, 30]: -49.8%
inhibition ([5]; single agent, at 5 µM): -26.7%
inhibition ([6]; at 0.5 µM): -68.3% (inactive)
inhibition [6, 31]: -48.5%
inhibition [6, 32]: -72.4%
inhibition ([7]; at 0.5 µM): -3.73% (inactive)
inhibition [7, 33]: -8.35%
inhibition [7, 34]: -4.82%
inhibition ([8]; at 0.5 µM): 0.16% (inactive)
inhibition [8, 35]: -21%
inhibition [8, 36]: -1.45%
inhibition ([9]; at 0.5 µM): -20.5% (inactive)
inhibition [9, 25]: -18.3%
inhibition [9, 26]: -78.5%
inhibition ([10]; at 0.5 µM): -14.8% (inactive)
inhibition [10, 37]: -6.54%
inhibition [10, 38]: -25.5%
inhibition [10, 39]: -29.1%
inhibition [10, 40]: -17%
inhibition [11, 41]: -3.77%
inhibition ([11]; at 0.5 µM): 0.57% (inactive)
inhibition [11, 42]: 10.4%
inhibition ([12]; at 0.5 µM): 3.18% (inactive)
inhibition [12, 43]: -6.85%
inhibition [12, 44]: 4.49%
inhibition ([13]; at 0.5 µM): -24.6% (inactive)
inhibition [13, 45]: -0.373%
inhibition ([13]; cisplatin combination, at 5 µM): 1.74%
inhibition [13, 46]: 26.6%
inhibition ([13]; single agent, at 5 µM): -10.6%
inhibition ([14]; at 0.5 µM): -15.4% (inactive)
inhibition ([14]; cisplatin combo, at 5 µM): 1.69%
inhibition [14, 47]: 3.1%
inhibition [14, 25]: 9.29%
inhibition ([14]; single agent, at 5 µM): -204%
inhibition ([15]; at 0.5 µM): -20.7% (inactive)
inhibition [15, 22]: -5.72%
inhibition [15, 23]: -31.1%
inhibition ([15]; single agent, at 0.05 µM): -46.2%
inhibition ([15]; single agent, at 5 µM): -14.8%
